Compounds with a hit are over-represented: about 7.9% of the library has one in this group of screens.
SW480 rereplic: induces DNA re-replication in SW480 colon adenocarcinoma cells; AID 624297; Potency, µM (doses to about 46.1 µM), without a hit: at the top dose re-replication activation, most hits filed as activators; SW480 DNA re-replication, Hoechst DNA content imaging, 48 h; actives 1.8% (n = 340,000); further: % of control where 0% means no effect; nearly all actives have a fitted effect of over 55% in size
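250 cells/well; 23 nL cpd via pin tool; 48 hr, 37 C, 5% CO2; Hoechst 40 min; imager read of total nuclear intensity, ex 405/em 500-530 nm.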
HT1080NT lethal: kills 2HG-producing HT-1080-NT fibrosarcoma cells; HT-1080-NT fibrosarcoma viability, CellTiter-Glo ATP luminescence, 48 h; Potency, µM (doses to about 46.1 µM), for inactives: at the top dose activity, negative = less viability, hits mostly cytotoxic; actives 1.6% (n = 360,000);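 further: NT is the 2HG producing partner of a matched IDH1 knockdown line; 0% = DMSO-treated cells and -100% = media-only wells without cells; nearly all actives have a fitted effect of over 55% in size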
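Read-out is CellTiter-Glo luminescence after 10 minutes at room temperature, following 48 hours' compound treatment of HT-1080-NT cells (750 cells/well, RPMI, 5% FBS, 37 degrees C).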
HT1080 IDH1KD tx: kills HT-1080 cells with IDH1 knockdown; HT-1080 IDH1 knockdown viability, ATP luminescence, 48 h; Potency, µM (doses to about 46.1 µM), for the others: top-dose activity, negative = toxicity, usual class: cytotoxic; actives 2% (n = 360,000);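 further: 0% = DMSO wells and -100% = cell-free medium wells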
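Viability of IDH1-knockdown HT-1080 fibrosarcoma cells was assessed by CellTiter-Glo after 48 h at 37 °C with titrated compound; concentration-effect curves were classified by fit quality and response size.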
MCF10A rerep: inducers of DNA re-replication in MCF 10A breast cells; MCF 10A DNA re-replication, Hoechst nuclear intensity, 48 h; Potency, µM (doses to about 46.1 µM), inactives show at the top dose activity, positive = re-replication, most hits filed as activators; actives 2.9% (n = 350,000); AID 624296; further: % of control where 0% means no effect; nearly all actives have a fitted effect of over 50% in size
KB-3-1 tox: kills parental KB-3-1 adenocarcinoma cells; KB-3-1 viability, CellTiter-Glo ATP luminescence, 72 h; Potency, µM (highest dose often 46.1 µM), most hits filed as cytotoxic; actives 1.4% (n = 400,000); AID 1347075; further: on the % scale 0 is the no-effect control and ±100 the full control effect; nearly all actives have a fitted effect of over 60% in size
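Viability of parental KB-3-1 cells, measured by CellTiter-Glo luminescence, followed a 72 h incubation at 37 °C with pinned compounds in phenol-red-free DMEM containing 10% FBS.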
KB-V1 MDR tox: kills drug-selected multidrug resistant KB-V1 cells; KB-V1 MDR cells viability, CellTiter-Glo, 72 h; Potency, µM (top dose mostly 46.1 µM), usual class: cytotoxic; actives 3.4% (n = 400,000); further: on the % scale 0 is the no-effect control and ±100 the full control effect; nearly all actives have a fitted effect of over 60% in size
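Cytotoxicity via CellTiter-Glo luminescence after 72 h compound exposure at 37 degrees C. Cells: drug-selected KB-V1 line, DMEM phenol-red free plus 10% FBS. Compounds tested at multiple concentrations; normalized data fitted to concentration-effect curves.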
* = called active by the depositor; [ ] = another dose, or the depositor's remark. The call rests on the fitted dose curve; in most records, active means well fitted curve in the direction sought with a large enough effect; inconclusive means small, poorly fitted or top-dose-only effect, or another doubt; inactive means no such curve, though single readings can be large; an effect the other way counts as inactive or inconclusive. Potency means the concentration at half of the fitted maximal effect.

What do the screens show for `CCCCc1ccc(-c2csc(/C(C#N)=C\c3ccco3)n2)cc1`?
SW480 rereplic: inconclusive; HT1080NT lethal: 2%; HT1080 IDH1KD tx: -1%; MCF10A rerep: 18µM*; KB-3-1 tox: inactive; KB-V1 MDR tox: inactive

Results for COc1cc(/C=C(\C#N)c2ccccn2)ccc1OCC(=O)Nc1cccc(C(F)(F)F)c1 ?
SW480 rereplic: 2%; HT1080NT lethal: -3%; HT1080 IDH1KD tx: -6%; MCF10A rerep: inconclusive; KB-3-1 tox: inactive; KB-V1 MDR tox: inactive

What do the screens show for `Cc1cc(CN2CCCC(C(=O)Nc3cccc(-n4cccn4)c3)C2)cc(C)c1O` (configuration not stated)?
SW480 rereplic: -9%; HT1080NT lethal: -25%; HT1080 IDH1KD tx: inconclusive; MCF10A rerep: 14%; KB-3-1 tox: inactive; KB-V1 MDR tox: inactive

Results for CCc1ccc(-n2nc(C)c3c(C(=O)Nc4cc(C)c(Cl)cc4OC)cc(C)nc32)cc1 ?
KB-3-1 tox: inactive; KB-V1 MDR tox: inactive

What do the screens show for `CCC1C(O)=C(c2ccccn2)C(=N)N1c1ccccc1` (configuration not stated)?
SW480 rereplic: 18µM*; HT1080NT lethal: 0%; HT1080 IDH1KD tx: 0%; MCF10A rerep: 13µM*; KB-3-1 tox: inactive; KB-V1 MDR tox: inactive

How did Cc1[nH]nc2c1C(c1ccc(F)cc1)C(C#N)=C(N)O2 (configuration not stated) do in these assays?
SW480 rereplic: -1%; HT1080NT lethal: -1%; HT1080 IDH1KD tx: 16%; MCF10A rerep: 0%; KB-3-1 tox: inactive; KB-V1 MDR tox: inconclusive

How did Cc1ccc(C)c2c1cc(C)c1nnc(SCC(=O)N3CCCc4ccccc43)n12 do in these assays?
SW480 rereplic: -141%; HT1080NT lethal: 0%; HT1080 IDH1KD tx: -5%; MCF10A rerep: 4%; KB-3-1 tox: inconclusive; KB-V1 MDR tox: 9.2µM*

Results for C=CCN(CC=C)C(=S)NC(=O)c1ccc(-c2ccccc2)cc1 ?
SW480 rereplic: 4%; HT1080NT lethal: 2%; HT1080 IDH1KD tx: -22%; MCF10A rerep: inconclusive; KB-3-1 tox: inconclusive; KB-V1 MDR tox: 5.8µM*

How did CC(CC(=O)Nc1cc([N+](=O)[O-])ccc1Cl)c1ccccc1 (configuration not stated) do in these assays?
SW480 rereplic: -2%; HT1080NT lethal: 11%; HT1080 IDH1KD tx: 3%; MCF10A rerep: 0%; KB-3-1 tox: inactive; KB-V1 MDR tox: inconclusive

Results for CN1CCc2c(OCC(=O)N3CCCc4ccccc43)cccc2C1=O ?
SW480 rereplic: inconclusive; HT1080NT lethal: -6%; HT1080 IDH1KD tx: 1%; MCF10A rerep: 9%; KB-3-1 tox: inactive; KB-V1 MDR tox: inconclusive

Results for CN(CC(=O)Nc1ccc(Cl)c(C(F)(F)F)c1)C(=O)c1ccc(S(=O)(=O)N2CCOCC2)cc1 ?
SW480 rereplic: inconclusive; HT1080NT lethal: -24%[9.24 µM]; HT1080 IDH1KD tx: 10µM*; MCF10A rerep: 5.8µM*; KB-3-1 tox: 8.2µM*; KB-V1 MDR tox: inconclusive

What do the screens show for `Cc1cc(C)c(NC(=O)c2cc(S(=O)(=O)N3CCC4(CC3)OCCO4)ccc2F)c(C)c1`?
KB-3-1 tox: inactive; KB-V1 MDR tox: inactive

How did COc1cccc(C(C(=O)NCc2ccccc2)N2CCN(c3cccc(C)c3C)CC2)c1OC (configuration not stated) do in these assays?
HT1080NT lethal: inconclusive; HT1080 IDH1KD tx: inconclusive; KB-3-1 tox: inconclusive; KB-V1 MDR tox: 16µM*

Results for S=C(Nc1ccccc1)N1CCCCCC1 ?
SW480 rereplic: -6%; HT1080NT lethal: 21%; HT1080 IDH1KD tx: 5%; MCF10A rerep: 2%; KB-3-1 tox: inactive; KB-V1 MDR tox: inactive
